From PubChem BioAssay
MCF10A rerep: A quantitative high throughput screen for small molecules that induce DNA re-replication in MCF 10a normal breast cells. MCF 10A DNA re-replication, Hoechst nuclear intensity, 48 h. Potency, µM (series often up to 46.1 µM), for the others: at the highest dose activity, positive = re-replication, usual class: activators. 2.9% of 350,000 active; further: % of control where 0% means no effect; nearly all actives have a fitted effect of over 50% in size
RORg inh: qHTS for inhibitors of ROR gamma transcriptional activity; Potency, µM (doses to about 53.6 µM), for inactives: at the top dose activity change, negative = inhibition, most hits filed as inhibitors; 5.4% of 310,000 active; Drosophila S2 Gal4-RORgamma UAS-luciferase reporter, 20 h; further: on the % scale 0 is the no-effect control and ±100 the full control effect; nearly all actives have a fitted effect of over 60% in size
Target sequence (P51450 whole entry, looked up, the tested form may be a part): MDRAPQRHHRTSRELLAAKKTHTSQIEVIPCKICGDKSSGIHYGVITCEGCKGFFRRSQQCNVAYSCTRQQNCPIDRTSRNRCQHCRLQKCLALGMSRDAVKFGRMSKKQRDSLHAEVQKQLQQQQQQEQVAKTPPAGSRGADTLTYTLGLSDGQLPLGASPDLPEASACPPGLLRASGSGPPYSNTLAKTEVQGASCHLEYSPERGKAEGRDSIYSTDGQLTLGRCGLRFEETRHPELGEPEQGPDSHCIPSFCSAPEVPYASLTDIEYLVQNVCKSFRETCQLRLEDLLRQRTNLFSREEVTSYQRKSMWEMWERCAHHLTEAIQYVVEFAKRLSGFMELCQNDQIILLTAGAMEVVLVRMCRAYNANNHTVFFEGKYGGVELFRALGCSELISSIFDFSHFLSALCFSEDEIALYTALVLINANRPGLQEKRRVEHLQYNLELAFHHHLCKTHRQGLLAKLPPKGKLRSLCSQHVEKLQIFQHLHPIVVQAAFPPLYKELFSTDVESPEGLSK
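Drosophila S2 cells stably expressing Gal4-DBD/mouse RORγ fusion under metallothionein promoter plus UAS-luciferase; compound 1 h, then 700 uM CuSO4 induction for 20 h at ambient temperature; inhibition read as reduced luminescence.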
SW480 rerep: A quantitative high throughput screen for small molecules that induce DNA re-replication in SW480 colon adenocarcinoma cells. Potency, µM (top dose mostly 46.1 µM), for inactives: at the highest dose re-replication activation, most hits filed as activators. 1.8% of 340,000 active. AID 624297, 2012. SW480 DNA re-replication, Hoechst DNA content imaging, 48 h; further: % of control where 0% means no effect; nearly all actives have a fitted effect of over 55% in size
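Image-based read-out: total Hoechst fluorescence of nuclei (405 nm excitation, 500-530 nm emission), with hits raising the fraction of high-intensity nuclei. SW480 colon cells incubated 48 hr with compounds at 37 C.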
ELG1 repair inh: qHTS screen for small molecules that inhibit ELG1-dependent DNA repair in human embryonic kidney (HEK293T) cells expressing luciferase-tagged ELG1 | HEK293T ELG1-luciferase reporter, luminescence, 16 h; DNA damage induced by 5-fluorouridine | 2.3% of 330,000 active | AID 504467, 2011 | Potency, µM (series often up to 46.1 µM), without a hit: at the highest dose activity change, negative = inhibition, most hits filed as inhibitors; further: on the % scale 0 is the no-effect control and ±100 the full control effect; nearly all actives have a fitted effect of over 55% in size
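HEK293T cells expressing luciferase-tagged ELG1 (2,000/well) received 5-Fluorouridine plus compound or DMSO for 16 hr at 37 °C. Luciferase was read by ONE-Glo luminescence after 30 min at room temperature.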
VP16 counter: VP16 counterscreen qHTS for inhibitors of ROR gamma transcriptional activity; 3.5% of 310,000 active; Potency, µM (top dose mostly 53.6 µM), for the others: at the top dose activity, negative = inhibition, hits mostly inhibitors; Drosophila S2 Gal4-VP16 UAS-luciferase, luminescence, 20 h;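 further: Gal4-VP16 expression switched on by copper sulfate through the metallothionein promoter; on the % scale 0 is the no-effect control and ±100 the full control effect; nearly all actives have a fitted effect of over 50% in size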
* hit, by the source's call; ? = inconclusive; . = no result shown; ! = a repeat was not active; [ ] = remark or other dose. A selection: hits, their analogues and other compounds. The true share with any hit is near 10%. The call rests on the fitted dose curve; in most records, active means well fitted curve in the direction sought with a large enough effect; inconclusive means small, poorly fitted or top-dose-only effect, or another doubt; inactive means no such curve, though single readings can be large; an effect the other way counts as inactive or inconclusive. Potency means the concentration at half of the fitted maximal effect.

SMILES	MCF10A rerep	RORg inh	SW480 rerep	ELG1 repair inh	VP16 counter
C=CCOc1ccc(CN(C)C(=O)CNC(=O)c2ccc(-c3ccccc3)cc2)cc1	-0.6%	35.1%	?	23.1µM*	0.7%
Cc1nn(Cc2ccccc2)c(Cl)c1/C=C/C(=O)OC(C(=O)NC(N)=O)C(C)C (stereo unspecified)	6.51µM*	-3.0%	-39.1%	?	3.6%
Cc1cccc(C)c1-n1c(SCC(=O)N2CC(=O)Nc3ccccc32)nc2ccccc2c1=O	8.5%	10.0%	.	-29.0%	13.9%
O=C(NCC(c1cccs1)N1CCOCC1)C1CCN(S(=O)(=O)c2c(Cl)cccc2Cl)CC1 (stereo unspecified)	7.0%	.	-4.2%	-6.3%	.
CC1CCc2nc(NC(=O)c3ccco3)sc2C1 (stereo unspecified)	2.0%	2.51µM*	-3.6%	?	3.98µM*
COc1ccc2ncc(S(=O)(=O)c3ccccc3)c(N3CCC4(CC3)OCCO4)c2c1	?	?	?	?	-2.1%
CN(C)c1cccc(C(=O)OCCNC(=O)c2cccc(S(=O)(=O)N3CCOCC3)c2)c1	1.7%	?	9.8%	7.3µM*	?
CCCCSc1nc2sc3c(c2c(=O)[nH]1)CC(C)(CC)OC3 (stereo unspecified)	?	3.3%	0.2%	-10.3%	-4.1%
Cc1nn(Cc2ccccc2Cl)c(Cl)c1/C=C/C(=O)OCC(=O)NC(N)=O	4.2%	10.4%	3.9%	-19.5%	-1.0%
COc1ccccc1N(C)S(=O)(=O)c1ccc(C(=O)OCC(=O)NCc2ccco2)cc1	-1.0%	0.0%	-3.4%	0.0%	-6.3%
CCCn1c(Nc2cccc(OC)c2)nc2ccccc21	5.9%	-25.1%	1.8%	-1.0%	6.6%
Cc1cc(NC(=O)c2sccc2C)n(-c2nc3ccccc3[nH]2)n1	?	1µM*	10.6%	?	3.55µM*
S=C(NCc1ccco1)N/N=C/c1ccc(Cl)cc1	1.1%	2.51µM*	?	?	5.62µM*
COc1cccc(Cn2c(C3CC3)nc3ccc(NC(=O)c4ccco4)cc3c2=O)c1	.	?	.	23.1µM*	-1.4%
Cc1ccc(S(=O)(=O)N2CCCCC2)cc1NC(=O)c1ccncc1	1.7%	.	1.6%	-7.1%	.
CCc1ccc(S(=O)(=O)NC(=S)NC2CCCCC2)cc1	13.6%	3.55µM*	-2.9%	-27.3%	5.62µM*
COc1ccc(-c2cc(C(=O)Nc3c(C)nn(Cc4ccc(Cl)cc4)c3C)no2)cc1	16.4µM*	-0.3%	?	?	-15.1%
COCCOc1cc(NC(=O)CS(=O)(=O)CC(=O)N(C)C)c(Cl)cc1Cl	-3.4%	-14.0%	-1.0%	-0.7%	3.9%
CCS(=O)(=O)N1Cc2ccccc2CC1C(=O)Nc1nc(C)cs1 (stereo unspecified)	5.4%[9.22 µM]	-23.0%	-13.4%	?	-7.0%
O=C1/C(=C/c2c[nH]c3ccccc23)CCC/C1=C\c1c[nH]c2ccccc12	20.6µM*	11.2µM*	?	-21.2%	?
CCOC(=O)Cn1cc(Cl)cc(C(=O)Nc2ccccc2)c1=O	7.9%	0.2%	23.8%	3.4%	-8.1%
CC(C)(C)c1ccc(OCC(=O)N/N=C/c2cc(Br)ccc2OC(=O)c2ccco2)cc1	2.5%	0.251µM*	12.7%	?	1.26µM*
O=C(CNc1ccc2c(c1)OCO2)N/N=C\c1cn(Cc2ccc(F)cc2)c2ccccc12	20.6µM*	?	-1.5%	?	10µM*
CC[C@H](C)[C@H](NC(=O)[C@H](Cc1ccc(O)cc1)NC(=O)[C@@H](NC(=O)[C@H](CCCN=C(N)N)NC(=O)[C@@H](N)CC(=O)O)C(C)C)C(=O)N[C@@H](Cc1cnc[nH]1)C(=O)N1CCC[C@H]1C(=O)N[C@@H](Cc1ccccc1)C(=O)N[C@@H](Cc1cnc[nH]1)C(=O)N[C@@H](CC(C)C)C(=O)O	.	4.7%	.	.	8.3%
Cc1ccc(-n2cc(CN(C)Cc3ncc[nH]3)c(-c3cccc(C)c3)n2)cc1	?	-1.5%	-6.1%	?	6.31µM*
SMILES	MCF10A rerep	RORg inh	SW480 rerep	ELG1 repair inh	VP16 counter
COCCNC(=S)N1CCc2cc(OC)c(OC)cc2C1COc1ccc(C(C)C)cc1 (stereo unspecified)	5.0%	-13.2%[10 µM]	?	9.2µM*	?
O=C(O)/C=C/c1ccc([N+](=O)[O-])o1	?	11.2µM*	?	?	-4.8%
Cc1ncc(CN2CCCC(C(=O)Nc3ccc(-c4cccc(F)c4)cc3)C2)n1C (stereo unspecified)	23.1µM*	-18.0%	?	-19.8%	-9.0%
Cc1ccc(-c2csc(N/N=C/C=C/c3ccccc3)n2)cc1	8.9%	2.82µM*	4.3%	0.0%	?
CC(c1ccccc1)C1CC(=O)N(c2cc(Cl)ccn2)C1=O (stereo unspecified)	?	14.4%	?	4.2%	-5.9%
CCc1cc2c(=O)c(-c3ccc4c(c3)OCO4)coc2c(CN(C)C)c1O	7.1%	-7.9%	-4.4%	-14.8%	-3.6%
COc1ccc(-n2nnnc2/C=C\Nc2ccccc2C(=O)c2ccccc2)cc1	25.9%	1.3%	10.3µM*	-9.1%	-13.8%
O=C(C1CCN(S(=O)(=O)c2cccnc2)CC1)N1CCN(c2ccc(Cl)cc2)CC1	-3.0%	?	-17.8%	2.91µM*	?
CCCCn1c(NC(=O)c2ccccc2)c(C#N)c2nc3ccccc3nc21	0.7%	?	-1.5%	8.2µM*	?
Cc1cc(C)n(C(=O)COc2ccccc2C)n1	-7.3%	5.9%	-1.4%	7.6%	9.9%
COc1ccc(-n2cnnc2SCC(=O)Nc2ccc(N3CCOCC3)cc2)cc1	1.1%	-1.8%	6.2%	-24.3%	3.2%
CC[n+]1ccc2cc(OC)c(OC)cc2c1Cc1ccc(OC)c(OC)c1	-3.3%	2.6%	-7.4%	4.8%	-13.2%
Cc1ccc(-n2[nH]c(C)c(C=Nc3ccc4[nH]c(=O)[nH]c4c3)c2=O)cc1	?	21.9%[10 µM]	?	-25.2%	?
COc1cc(/C=C2/SC(=O)NC2=O)ccc1OCc1ccccc1	25.9µM*	?	17.1%	?	?
COc1ccc(-c2noc3c2-c2nc(-c4ccc(Cl)cc4)sc2CC3)cc1	-1.5%	-1.8%	-4.4%	19.6%	?
CN(Cc1ccc(OC(F)F)cc1)C(=O)C1CCN(S(=O)(=O)c2ccc3c(c2)OCCO3)CC1	28.9%	.	-10.1%	7.3µM*	.
CC(C)Cc1ccccc1O	.	-0.5%	.	14.1%	0.7%
Cn1c(N/N=C/c2ccccc2)nc2sc3c(c2c1=O)CCC3	?	1.58µM*	-11.6%	6.2%	7.08µM*
Clc1ccc(-n2cc(-c3ccc(Br)cc3)[n+]3c2CCCCC3)cc1	5.7%	2.9%	?	?	-9.9%
N#CC1=C(N)SC(N)=C(C#N)C1C1CC=CCC1 (stereo unspecified)	-9.0%	15.8µM*	?	2.4%	?
CCC(=O)NC(=S)Nc1ccc(NC(=O)c2ccco2)cc1	6.2%	-18.9%	-7.3%	?	7.6%
O=c1[nH]c2ccc(Cl)cc2c(-c2ccccc2)c1N1CCOCC1	?	16.7%	?	-7.9%	-28.8%
FC(F)(F)c1cccc(Oc2cc(C(F)(F)F)nc(-c3ccccn3)n2)c1	13.0%	-9.0%	-7.8%	-2.6%	6.1%
COC(=O)C1N[C@@H]([C@@H](NC(=O)COc2ccccc2)C(=O)NCc2ccc(OC)cc2)SC1(C)C (stereo partly specified)	1.5%	.	15.6%	.	.
